Shown are actives, neighbours in structure and some others; about 19% of the full set was active somewhere.
IL1B secr inh – inflammasome signaling inhibition, IL-1 beta readout; activity change, % at 57.5 µM; THP-1 LPS/ATP IL-1B secretion, AlphaLISA, 16 h; stronger effect = lower value; 4.7% of 360,000 active; in the data active = activity change below about -50%; inconclusive = mostly about -30% to -49%
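THP-1 cells pretreated 1 hr with compounds (up to 57.5 uM final), then stimulated with LPS (250 ng/mL final) plus ATP (1.25 mM final); secreted IL-1B measured by AlphaLISA after 16 hr, decreased signal indicating inhibition.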
DT40 TDP1 CPT – DT40-hTDP1 cell growth loss with CPT; Potency, µM (doses to about 46.2 µM), without a hit: at the top dose activity change, negative = growth inhibition, actives largely listed as inhibitors; 12% of 420,000 active; chicken DT40 Tdp1-/-;hTDP1 cells + 20 nM CPT, ATP luminescence, 48 h; also: potency is read from the fitted curve at half-maximal effect; nearly all actives have a fitted effect of over 55% in size
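Cell growth measured by CellTiter-Glo luminescence after a minimum 48 h, 37 C compound exposure with 20 nM CPT in Tdp1-knockout DT40 cells stably expressing hTDP1, seeded 400/well; qHTS titration format.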
TDP1 cell noCPT – qHTS for Inhibitors of human tyrosyl-DNA phosphodiesterase 1 (TDP1): qHTS in cells in absence of CPT; DT40 Tdp1-/- hTDP1 cells, no CPT, ATP luminescence, 48 h; Potency, µM (titrated, usually from 46.2 µM), without a hit: top-dose activity change, negative = growth inhibition, most hits filed as inhibitors; 15% of 420,000 active; also: potency is read from the fitted curve at half-maximal effect; nearly all actives have a fitted effect of over 55% in size
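Growth of hTDP1-complemented DT40 Tdp1-knockout cells is measured by ATP luminescence after at least 48 hr compound exposure at 37 °C, with DMSO substituting for the 20 nM CPT used in the parallel screen.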
HT1080-NT tox – kills 2HG-producing HT-1080-NT fibrosarcoma cells; 1.6% of 360,000 active; Potency, µM (doses to about 46.1 µM), for inactives: at the top dose activity, negative = less viability, actives largely listed as cytotoxic; HT-1080-NT fibrosarcoma viability, CellTiter-Glo ATP luminescence, 48 h;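 also: NT is the 2HG producing partner of a matched IDH1 knockdown line; potency is read from the fitted curve at half-maximal effect; 0% = DMSO-treated cells and -100% = media-only wells without cells; nearly all actives have a fitted effect of over 55% in size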
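HT-1080-NT fibrosarcoma cells (2HG-overproducing), 750 cells/well in RPMI with 5% FBS, dosed after 2 h and incubated 48 h at 37C. CellTiter-Glo luminescence normalized to DMSO and no-cell wells; concentration-response curves fitted and classed.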
HT1080 IDH1KD tx – toxicity to HT-1080 IDH1 knockdown cells (counter line); HT-1080 IDH1 knockdown viability, ATP luminescence, 48 h; Potency, µM (titrated, usually from 46.1 µM), without a hit: top-dose activity, negative = toxicity, usual class: cytotoxic; 2% of 360,000 active;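 also: potency is read from the fitted curve at half-maximal effect; 0% = DMSO wells and -100% = cell-free medium wells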
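Knockdown cells (IDH1KD HT-1080) received compounds 2 h after plating at 750 cells/well and were kept 48 h at 37 °C in 5% FBS RPMI. A CellTiter-Glo luminescence read gave % activity for curve fitting.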
Starred values were filed as active, the others as inactive; ? = inconclusive; · = no result shown; ! = repeats disagree; [ ] = another dose, or the depositor's remark. Unless noted, calls follow the shape of the dose curve; as a rule, active = well fitted curve in the direction sought with a large enough effect; inconclusive = small, poorly fitted or top-dose-only effect, or another doubt; inactive = no such curve, though single readings can be large; an effect the other way counts as inactive or inconclusive. Unless noted, % is scaled to controls: 0 for no effect and ±100 for the full control effect.

SMILES	IL1B secr inh	DT40 TDP1 CPT	TDP1 cell noCPT	HT1080-NT tox	HT1080 IDH1KD tx
CCC(CO)NC(=O)C1C=C2c3cccc4[nH]cc(c34)CC2N(C)C1 (stereo not drawn)	-8	-7%	-14%	12%	-7%
Cc1cc(C(=O)OCC(=O)Nc2ccc(F)cc2)c(C)n1C1CC1	-6	-1%	-11%	-1%	12%
CC(C)(C)n1nnnc1C(c1ccccc1)N1CCC2(CC1)C(=O)NCN2c1ccccc1 (stereo not drawn)	0	?	?	-1%	2%
O=C1NC(=O)N(CCc2ccc(F)cc2)C(=O)/C1=C\C=C\c1ccccc1	-24	2.3µM*	3.7µM*	14%	19%
Cc1cccc(NP(=O)(Oc2ccccc2)Oc2ccccc2)c1C	-89*	?	?	?	-18%
COC(=O)c1cc2c(cn1)[nH]c1ccccc12	·	21%	0%	·	·
COC(=O)C1=C(c2cccc(OC)c2OC)C[C@@H]2CC[C@H]1N2C(=O)NCc1cccc2ccccc12	0	?	?	7%	-1%
CC1(O)CCC2C3CCC4=CC(=O)CCC4(C)C34OC4CC21C (stereo not drawn)	18	0%	-6%	19%	6%
CCCCOc1ccc(Cn2c(=O)oc3ccccc32)cc1	18	?	?	1%	-5%
O=C(C1CC(c2ccc(Cl)c(Cl)c2)=NO1)N1CCC2(CC1)OCCO2 (stereo not drawn)	-71*	15µM*	15µM*	-2%	-4%[9.24 µM]
O=C1NC(=O)C2C1C1(Cl)C(Cl)=C(Cl)C2(Cl)C1(Cl)Cl (stereo not drawn)	-9	-22%	-14%	-6%	-6%
CCC1/C=C/C=CCC(C)C(O)[C@@](C)(O)C(=O)C(C)C(O)C(C)C(=O)C(C)C(O)C(C)C=CC(=O)O[C@H]2C(C)C(CC1)O[C@]1(CCC(C)C(CC(C)O)O1)C2C (stereo partly drawn)	·	0.0073µM*	0.0058µM*	·	·
CCOC(=O)c1oc2ccc(S(=O)(=O)n3nc(-c4ccc(Cl)cc4)cc3N)cc2c1C	0	23µM*	12µM*	5%	7%
COc1ccc(/C=C/C(=O)c2c(O)n(CCC3=CCCCC3)c(=O)[nH]c2=O)cc1	-16	6.5µM*	?	-7%	-9%
C[C@H](CO)N1C[C@H](C)[C@@H](CN(C)C(=O)NC2CCCCC2)Oc2c(NC(=O)Nc3ccc4c(c3)OCO4)cccc2C1=O	-14	?	?	2%	3%
CN1C(=O)/C(=C/C=C/c2ccco2)C(=O)NC1=S	0	?	?	5%	4%
CCOC(=O)c1ccc2c(c1)N(CC)C(=O)c1ccccc1S2	15	?	?	-2%	0%
C(=C\c1ccccc1)/CN1CCN(CCOC(c2ccccc2)c2ccccc2)CC1	·	3.7µM*	4.6µM*	·	·
CC(C)N(C(=O)CCl)c1ccccc1	-51*	6.5µM*	8.2µM*	3.7µM*	?
COc1ccc(C(=O)C2CCCN(C3CSCCSC3)C2)c(C)c1 (stereo not drawn)	8	?	?	3%	-11%
Cc1cc(C)c(C(=O)CSc2n[nH]c(=O)n2C2CC2)cc1C	-7	11µM*	20µM*	-16%	32µM*
CCOC(=O)Nc1ccc2c(c1)N(C(=O)CN(C)C)c1ccccc1CC2	-4	?	?	-5%	-5%
Cc1ccc(NC(=O)c2snnc2C)cc1Cl	-3	12%	-2%	24%	7%
O[C@@H]1[C@H](O)[C@H]2[C@@H](O)CCN2C[C@@H]1O	·	11%	-2%	·	·
CC(=O)c1ccc(OCC(=O)N2CCCC(N3CCN(c4ccccc4C)CC3)C2)cc1 (stereo not drawn)	-2	?	?	4%	0%
SMILES	IL1B secr inh	DT40 TDP1 CPT	TDP1 cell noCPT	HT1080-NT tox	HT1080 IDH1KD tx
Clc1cccc(CNCCc2c[nH]c3ccccc23)c1	-92*	?	?	18µM*	16µM*
Cc1cccc(OCC(O)CN2CC2)c1 (stereo not drawn)	?	3.7µM*	6.5µM*	3%	16%
CCN1C[C@]2(COC)CC[C@H](O)[C@]34C1[C@](O)([C@@H](OC)[C@H]23)[C@@]1(O)C[C@H](OC)[C@H]2C[C@@H]4[C@@H]1[C@H]2OC	-20	-3%	2%	-2%	16%
O=C(NC12CC3CC(CC(C3)C1)C2)OC1CN2CCC1CC2 (stereo not drawn)	·	4%	?	0%	0%
COc1ccc(OC)c(N2C(=O)CC(=O)NC2=O)c1	-8	4%	5%	-2%	0%
CCOC(=O)C1(c2ccccc2)CCN(CCC(=O)Nc2ccc(C(=O)OC)cc2)CC1	-27	21µM*	?	-4%	-4%
Cc1ccc(NC(=O)Nc2ccc3nc(N4CCN(C)CC4)cc(C)c3c2)cc1F	·	5.2µM*	4.1µM*	·	·
COc1ccccc1CCNCc1ccc(OC)c(OC)c1OC	?	26µM*	12µM*	-11%	-3%
C=CCC1(Cc2ccsc2)C(=O)NC(=O)NC1=O	-5	-15%	-10%	3%	-3%
CCc1ccc(N2C(=O)NC(=O)/C(=C\c3cccn3CCOc3ccc(C(C)C)cc3)C2=O)cc1	-22	21µM*	16µM*	15%	20%
CCNc1cc(N2CCN(C)CC2)ccc1[N+](=O)[O-]	19	-18%	-5%	1%	0%
CN(C)CCCN1c2ccccc2Sc2ccc(Cl)cc21	0	11µM*!	23µM*!	15µM*!	?
CC1(C)N2CC3([N+](=O)[O-])CN1CC([N+](=O)[O-])(C2)C3	17	16%	-2%	6%	3%
CC(C)n1c(/C=C/[C@H](O)C[C@H](O)CC(=O)O)c(-c2ccc(F)cc2)c2ccccc21	93	18µM*	29µM*	8.2µM*	9.2µM*
Cn1c(=O)n(C)c2cc(CNCCc3ccc(F)cc3)ccc21	·	16µM*	26µM*	·	·
O=C(Nc1ncccc1O)c1ccc(S(=O)(=O)NCc2ccco2)cc1	68	21µM*	23µM*	-2%	-21%
CCCCN1CCS(=O)(=O)N(Cc2ccccc2Br)CC(C(=O)OC)C1 (stereo not drawn)	-4	?	?	-14%	-9%
CC1=CC2OC3CC4OC(=O)C=CC=CC(C(C)O)OCC(O)C5(C)OC5C(=O)OCC2(CC1O)C4(C)C31CO1 (stereo not drawn)	-117*	0.092µM*	0.15µM*	0.37µM*	·
Cc1cccc(N2C(=O)NC(=O)/C(=C\c3cccn3-c3ccc(Cl)cc3)C2=O)c1	-90*	10µM*	21µM*	?	?
O=c1[nH]c(=O)n(Cc2ccc(F)cc2)c(O)c1C=NCC1CCCO1 (stereo not drawn)	-9	-2%	-21%	0%	2%
CC(Cc1ccccc1Sc1ccc(O)cc1)N(C)C (stereo not drawn)	-5	?	21µM*	-1%	-15%
CN1CCCC2(CCN(C(=O)c3ccncc3)CC2)C1	·	-2%	4%	·	·
Cc1ccc(C(=O)Nc2c(C(=O)Nc3ccc(C)c(C)c3)sc3nc(C)cc(C)c23)cc1	·	?	18µM*	·	·
c1ccc(CCN2CCCCC2)nc1	23	9%	-8%	-1%	-2%

Compound activity (PubChem BioAssay)
